Inconclusive results are not listed. Activity calls are given as the source filed them. Calls follow the shape of the dose curve; as a rule, active = well fitted inhibition curve with a large enough effect; inconclusive = small, poorly fitted or top-dose-only effect; inactive = flat fitted curve, though single readings scatter.
What was measured:
Experiment in all cases: qHTS profiling for inhibitors of Plasmodium falciparum proliferation (AID 504749); also: nearly all actives have a fitted effect of over 60% in size
Conditions in all cases: P. falciparum in erythrocytes, SYBR Green DNA, 72 h; series mostly up to 28.7 µM
[1] = test system: ATS95
In short: (§1)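 Parasite proliferation within erythrocytes, 72 h exposure. Endpoint: SYBR Green I fluorescence after overnight lysis at room temperature. Controls: 0.29 uM artemisinin, DMSO.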

[2] = test system: C2A
In short: as §1

[3] = test system: CP185
In short: as §1

[4] = test system: CP191
In short: as §1

[5] = test system: CP192
In short: as §1

[6] = test system: CP194
In short: as §1

[7] = test system: CP201
In short: as §1

[8] = test system: CP203
In short: as §1

[9] = test system: CP211
In short: as §1

[10] = test system: CP215
In short: as §1

[11] = test system: CP217
In short: as §1

[12] = test system: CP237
In short: as §1

[13] = test system: CP238
In short: as §1

[14] = test system: CP247
In short: as §1

[15] = test system: CP250
In short: as §1

[16] = test system: CP252
In short: as §1

[17] = test system: CP256
In short: as §1

[18] = test system: CP260
In short: as §1

[19] = test system: CP265
In short: as §1

[20] = test system: CP262
In short: as §1

Measured: Potency

COc1ccc2cc(CCC(C)=O)ccc2c1
not listed: [20]
inactive: all other assays above

COC(=O)c1ccc(O)cc1
inactive: all assays above

CCCCCCCCCCCCCCCCN
not listed: [18]
inactive: all other assays above

O=c1[nH]c(=O)c2ccccc2o1
not listed: [14]
inactive: all other assays above

O[C@@H]1CO[C@H]2[C@@H]1OC[C@@H]2O
inactive: all assays above

O=C(NCCCN1CCOCC1)c1ccc(Cl)cc1
inactive: all assays above

NCc1ccc(S(N)(=O)=O)cc1
not listed: [18] | [19]
inactive: all other assays above

CC(C(=O)O)c1ccc2c(c1)Cc1cccnc1O2 (stereo unspecified)
inactive: all assays above

COc1cc(C(=O)NCCCCCC(=O)O)cc(OC)c1OC
not listed: [18]
inactive: all other assays above

C[C@H]1COc2c(C3(N)CC3)c(F)cc3c(=O)c(C(=O)O)cn1c23
not listed: [14] | [18]
inactive: all other assays above

CC(CSC(=O)c1ccccc1)C(=O)N1C[C@@H](Sc2ccccc2)C[C@H]1C(=O)O (stereo partly specified)
inactive: all assays above

COc1ccc(C(=O)N2CCN(CC(=O)N3CCOCC3)CC2)cc1
not listed: [15]
inactive: all other assays above

CC(C)C[C@@H](N)C(=O)O
inactive: all assays above

CCOc1cc(NC(C)=O)ccc1C(=O)OC
inactive: all assays above

— PubChem BioAssay (NCATS)
